# B2AR ag – agonists of human beta-2 adrenergic receptor inducing internalization; Am2.2-beta2AR cells, FAP receptor internalization, flow cytometry; response, % (concentration not given with the values); 0.43% of 340,000 active; AID 504454;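 active = response above a set limit, near 3 SD of response in nonfluorescent compounds, cut at about 42% in these data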
# HTR2A ag – mouse HTR2A agonism via beta-arrestin recruitment; activation, % at 7.6 µM; 0.66% of 360,000 active; CHO-K1 mHTR2A beta-arrestin complementation, luminescence; percent of 30 µM serotonin response; P35363;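 active = activation above a run cutoff, the mean activation of all tested compounds plus 3 SD, cut at about 14% in these data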;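 note: 0% = plate median of compound wells and 100% = 30 µM serotonin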
# Granule exo inh – blocks lytic granule exocytosis | 0.66% of 360,000 active | TALL-104 LAMP-1 surface exposure, flow cytometry; cells stimulated with thapsigargin and PMA | AID 651702 | inhibition, % at 10 µM;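 active = inhibition above about 55%, limit read from the data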
# NTR1 ag – agonists of human neurotensin receptor NTR1; P30989; NTR1-U2OS beta-arrestin-GFP spot imaging, agonist mode; activation, % at 20 µM; 0.17% of 330,000 active; AID 493036;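 active = activation at or above 40% of the spot to cytoplasm intensity ratio, with at least 20 cells analyzed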;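 note: 0% = DMSO without peptide and 100% = 100 nM NTR1 peptide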
# ABHD5 PLIN5 PPI – inhibitors of human ABHD5-perilipin-5 interaction. Q00G26+Q8WTS1. Split G. princeps luciferase complementation, luminescence, 4 h. inhibition, % at 4 µM. 0.78% of 360,000 active;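 active = inhibition above the mean inhibition across every tested compound plus 3 SD, cut at about 22% in these data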;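 note: 0% = DMSO only wells and the 100% control is not disclosed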
# Target sequence (Q00G26 whole entry, looked up): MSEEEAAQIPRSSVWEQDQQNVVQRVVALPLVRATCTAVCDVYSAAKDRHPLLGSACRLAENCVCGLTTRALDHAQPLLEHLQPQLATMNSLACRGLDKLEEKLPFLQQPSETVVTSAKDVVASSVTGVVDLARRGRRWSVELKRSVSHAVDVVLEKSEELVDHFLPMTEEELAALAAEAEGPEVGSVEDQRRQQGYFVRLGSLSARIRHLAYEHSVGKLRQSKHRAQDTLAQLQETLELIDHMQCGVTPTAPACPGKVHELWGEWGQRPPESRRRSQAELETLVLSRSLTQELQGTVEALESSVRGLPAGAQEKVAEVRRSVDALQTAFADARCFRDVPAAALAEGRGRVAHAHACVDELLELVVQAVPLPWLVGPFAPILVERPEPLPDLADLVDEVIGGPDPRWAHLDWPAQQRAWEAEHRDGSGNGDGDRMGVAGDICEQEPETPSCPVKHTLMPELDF
# Target sequence (Q8WTS1 whole entry, looked up): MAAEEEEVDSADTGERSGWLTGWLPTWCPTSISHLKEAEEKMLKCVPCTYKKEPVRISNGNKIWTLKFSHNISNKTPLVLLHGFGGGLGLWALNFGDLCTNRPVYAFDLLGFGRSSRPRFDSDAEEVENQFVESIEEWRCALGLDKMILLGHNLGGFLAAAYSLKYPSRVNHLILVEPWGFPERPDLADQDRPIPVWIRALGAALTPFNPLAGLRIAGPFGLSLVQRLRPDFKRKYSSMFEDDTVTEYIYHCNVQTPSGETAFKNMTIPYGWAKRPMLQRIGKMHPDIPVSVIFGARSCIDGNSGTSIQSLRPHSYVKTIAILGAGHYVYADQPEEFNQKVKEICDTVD
# Beta2AR ag CP1 – activates human beta-2 adrenergic receptor. shares compounds with B2AR ag. 25% of 1,100 active. percent response (surface receptor), % at 10 µM. Am2.2-beta2AR cells, FAP surface receptor, flow cytometry; stronger effect = lower value;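 active = surface receptor percent response at or below 58%, roughly 3 SD from nonfluorescent compounds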
# FAP fluor counter – fluorescence artifact in beta-2AR agonist FAP counterscreen. 1,100 tested, under 10 active. Am2.2 cells, FAP fluorogen flow cytometry; stronger effect = lower value. calls only at 10 µM. shares compounds with B2AR ag;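 active = percent response below a set limit in fluorescence channel 1 and below 50% in channel 8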
# The depositor's hits bear a star; i = inactive; x = not tested or not shown; ! = a repeat was not active. Only some compounds are listed: those with a hit (about 2.3% of all), similar ones and a draw of the others.
SMILES,B2AR ag,HTR2A ag,Granule exo inh,NTR1 ag,ABHD5 PLIN5 PPI,Beta2AR ag CP1,FAP fluor counter
CCOC(=O)C1=C(N)n2c(s/c(=C/c3ccco3)c2=O)=C(C(=O)OC)C1c1ccco1 (stereo not drawn),-8,-1,-1,x,9,x,x
O=C(O)CN1C(=O)C2C3C=CC(C2C1=O)C1C(=O)N(CC(=O)O)C(=O)C31 (stereo not drawn),0,0,-4,1,3,x,x
COC(=O)NC1(C(F)(F)F)C(=O)Nc2c1c(=O)n(C)c(=O)n2C (stereo not drawn),59*,-2,1,0,-7,106,i
Cc1ccccc1NC(=O)Cn1nnc(-c2ccc(N3CCOCC3)cc2)n1,2,-5,-1,-3,-1,x,x
Cc1ccc(S(=O)(=O)Nc2ccccc2C(C(=O)OC(C)(C)C)C(=O)OC(C)(C)C)cc1,x,1,10,x,0,x,x
COc1ccccc1-c1cc(C(F)(F)F)nc(S(=O)(=O)CCCC(=O)N2CCOCC2)n1,47*,-9,6,10,14,92,i
O=C(NC1(Cc2ccc(O)cc2)CCCCC1)c1ccccc1,43*,1,3,0,0,41*,i
CC(=O)Nc1ccc(-c2cn3c(n2)SCC3)cc1,60*,2,9,4,-11,53*,i
Cc1ccc(-n2nc(-c3ccco3)cc2C(=O)O)cc1,0,3,5,1,16,x,x
CC(=O)NC(CCS(C)(=O)=O)C(=O)Nc1cc(Cl)ccc1Cl (stereo not drawn),-36,-1,-2,-2,0,x,x
O=C(Nc1ccc(Br)cc1)c1cccc(S(=O)(=O)Nc2cnc3ccccc3c2)c1,47*,7,7,4,1,104,i
Cn1c(=O)[nH]c(=O)c2c1nc(Br)n2Cc1ccccc1Cl,-2,3,-1,0,-5,x,x
CCOc1ccccc1N(C(=O)c1snc(C(N)=O)c1N)C(C(=O)NC1CCCC1)c1ccco1 (stereo not drawn),-6,-6,-4,0,2,x,x
COc1ccc(OC)c(S(=O)(=O)N(C)CC(=O)N2CCN(c3ccccc3F)CC2)c1,-3,2,-9,0,3,106,i
OCc1cccc(-c2csc(C(O)(c3ccccc3)C(F)(F)F)n2)c1 (stereo not drawn),x,-2,-3,x,5,x,x
CC(=O)Nc1cc(S(=O)(=O)Nc2ccccc2)c(C)cc1C,47*,2,-2,-1,7,115,i
O=C1C=C(c2ccc(-c3ccccc3)c(F)c2)C[C@@H](c2ccc(F)cc2)C1,2,2,6,2,8,x,x
Cn1nc(C(=O)OCC(=O)Nc2ccc(C(N)=O)cc2)c2ccccc2c1=O,-2,-2,0,-1,2,x,x
CNc1ccc(Br)cc(C(=O)/C=C/c2ccc(OC)cc2)c1=O,-6,0,4,5,12,x,x
O=[N+]([O-])c1ccc(Sc2nc3ccccc3o2)c([N+](=O)[O-])c1,74*,2,22,13,16,71,i
CC(=O)Oc1ccc(C(=O)Nc2cccc(C(=O)c3cccc(NC(=O)c4ccc(OC(C)=O)cc4)c3)c2)cc1,57*,1,-4,3,6,100,i
Cc1ccc(S(=O)(=O)NCC(C)n2nc(C)cc2C)cc1 (stereo not drawn),0,-4,1,0,-1,x,x
CCOC(=O)CSC1=C(C#N)C(c2ccc(C)o2)CC(=O)N1 (stereo not drawn),52*,3,-2,-2,3,73,i
CCN1CCN(c2ccc(NC(=O)COc3ccccc3Cl)cc2)CC1,-9,-10,-4,4,-9,x,x
Cc1cc(C)n(-c2nc(NC(C)C)nc(NC(C)C)n2)n1,-2,-2,-1,2,-2,115,i
SMILES,B2AR ag,HTR2A ag,Granule exo inh,NTR1 ag,ABHD5 PLIN5 PPI,Beta2AR ag CP1,FAP fluor counter
COc1ccc(/C=N/n2cnc3c([nH]c4ccc(F)cc43)c2=O)cc1CSc1ccccn1,58*,3,-3,0,3,79,i
COCCCNC(=O)c1cc(-c2cccnc2)nc2ccc(S(=O)(=O)N3CCCCCC3)cc12,17,5,-4,0,-5,94,i
NC1=NC[C@H](Cc2ccccc2)N1CC1CCCCC1,0,-7,6,-1,4,x,x
COc1ccc2cc3c(N)nn(C(=O)C4CCC(C(C)(C)C)CC4)c3nc2c1 (stereo not drawn),-15,1,-2,42*,2,x,x
CCOC(=O)c1ccc(N2N=C(C)/C(=C/C=C/c3ccco3)C2=O)cc1,5,5,0,8,-3,x,x
COc1cc2ncc(S(=O)(=O)c3ccccc3)c(N3CCCC(C)C3)c2cc1OC (stereo not drawn),69*,3,12,8,8,9.0*,i
O=C(OCc1cnc(Cl)s1)c1ccccc1Cl,11,-5,-1,0,-2,x,x
COc1ccc(-c2cc(C(F)(F)F)nc(S(=O)(=O)CCC(=O)N3CCOCC3)n2)cc1,25,5,40,7,7,89,i
CC(=O)c1cccc(NC(=O)c2ccc(C)o2)c1,1,0,29,0,-3,x,x
O=c1ccc(NS(=O)(=O)c2ccccc2)cn1Cc1ccc(Cl)c(Cl)c1,2,-2,3,7,-3,x,x
COC(=O)C1=C(N)N(c2ccccc2F)C2=C(C(=O)CC(C)(C)C2)C1c1ccc(OC)c(OC)c1 (stereo not drawn),1,-5,-3,-1,2,x,x
NC(=S)N/N=C/c1ccccc1OC(=O)c1cc2ccccc2oc1=O,0,0,3,0,4,102,i
O=C(Nc1ccccc1)c1ccccc1CCc1ccccc1,32,0,-4,1,-4,46*,i
Cc1ccc(S(=O)(=O)N2CCN(C(=O)c3ccc(COc4ccccc4)o3)CC2)cc1,3,6,-4,9,-1,x,x
Cc1ccc(S(=O)(=O)Nc2cccc3cccnc23)cc1,45*,-8,4,13,0,87,i
COc1cc2cc(CCCOC(=O)c3ccc4c(c3)OCO4)oc(=O)c2cc1OC,-12,2,9,-1,-3,x,x
COc1cc(NC(=O)c2csc(-c3ccncc3)n2)cc(C(=O)Nc2cccc(C(F)(F)F)c2)c1,60*,2,0,-2,6,86,i
